In the library only some 3.5% were active in any assay of this set; here they are far more common.
HEK293 cAMP cs: qHTS Assay for Agonists of the Thyroid Stimulating Hormone Receptor: Activators of Intracellular cAMP Concentrations in Parental HEK 293; Potency, µM (highest dose often 57.1 µM), most hits filed as activators; 73,000 compounds, 2.5% hits; parental HEK293 CNG cAMP sensor, membrane potential fluorescence; active means well fitted activation curve with a large enough effect; inconclusive means small, poorly fitted or top-dose-only effect; inactive means no such curve, though single readings can be large or run the other way; further: nearly all actives have a fitted effect of over 55% in size
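Parental HEK 293 cells stably expressing a cAMP-gated CNG channel were loaded with membrane potential dye containing 100 uM RO 20-1724 for 60 min. Compound added for 30 min; depolarization read as fluorescence intensity at 590 nm.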
IkB sig inh: IkB Signaling; Potency, µM (doses to about 57.1 µM); ABC-DLBCL IkBa-CBG/CBR dual luciferase ratio, 4 h; response scale: scaled: untreated 0%, proteasome inhibitor 100%; AID 445, 2006; 110,000 compounds, 0.04% hits; active means well fitted curve in the direction sought with a large enough effect in the signal ratio, not every such curve was filed as active; inconclusive means small, poorly fitted or top-dose-only effect, or a change in a side signal; the % refers to the signal ratio;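 further: the direction sought is a rising ratio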
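In this assay, an IκBα–CBG68 fusion accumulates when IKK-driven degradation is blocked; native CBR normalizes for cell number. OCI-Ly3 cells were treated 4 h with compound and doxycycline, then green and red light read after Chroma-Glo addition.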
TSHR agonist: qHTS Assay for Agonists of the Thyroid Stimulating Hormone Receptor. Thyrotropin receptor (Homo sapiens), P16473. HEK293-CNG-TSHR cells (CNG channel as cAMP sensor), membrane potential dye, cAMP. Potency, µM (top dose mostly 57.1 µM), most hits filed as activators. 73,000 compounds, 0.48% hits. AID 926, 2007; active means well fitted activation curve with a large enough effect in the main read-out, with a control signal flat, not every such curve was filed as active; inconclusive means small, poorly fitted or top-dose-only effect, or a change in a side signal; inactive means no such curve, though single readings can be large or run the other way; reference of the percent scale not stated here;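 further: the control signal comes from parental cells without the receptor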
Target sequence (P16473 whole entry, looked up): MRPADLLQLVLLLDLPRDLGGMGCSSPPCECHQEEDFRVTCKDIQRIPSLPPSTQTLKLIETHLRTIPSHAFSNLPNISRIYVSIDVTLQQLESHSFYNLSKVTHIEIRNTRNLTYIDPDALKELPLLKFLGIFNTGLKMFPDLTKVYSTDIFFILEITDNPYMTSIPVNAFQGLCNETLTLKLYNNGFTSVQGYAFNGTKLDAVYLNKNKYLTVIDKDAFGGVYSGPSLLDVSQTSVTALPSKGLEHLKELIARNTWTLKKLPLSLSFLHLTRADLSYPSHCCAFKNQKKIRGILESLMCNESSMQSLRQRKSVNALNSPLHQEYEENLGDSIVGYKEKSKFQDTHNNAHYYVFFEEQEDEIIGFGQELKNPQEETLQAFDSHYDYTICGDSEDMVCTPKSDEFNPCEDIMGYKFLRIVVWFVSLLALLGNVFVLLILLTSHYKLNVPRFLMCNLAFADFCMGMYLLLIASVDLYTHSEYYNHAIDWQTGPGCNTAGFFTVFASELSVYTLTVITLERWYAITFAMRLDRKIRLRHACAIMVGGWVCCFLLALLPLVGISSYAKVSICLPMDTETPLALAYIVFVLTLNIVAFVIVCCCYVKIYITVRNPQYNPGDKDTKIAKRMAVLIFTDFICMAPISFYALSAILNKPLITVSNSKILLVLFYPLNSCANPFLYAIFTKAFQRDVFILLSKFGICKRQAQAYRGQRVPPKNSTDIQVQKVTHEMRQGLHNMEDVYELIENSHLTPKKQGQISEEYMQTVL
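HEK 293 cells stably expressing TSHR and a modified CNG channel, with CNG-only parental cells as counterscreen, were preloaded 60 min at room temperature with membrane potential dye containing 100 uM RO 20-1724. Compound exposure was 30 min, and depolarization was read as fluorescence at 590 nm.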
CRE Fsk mod: Cell signaling CRE-BLA (Fsk stim) | 71,000 compounds, 2.5% hits | AID 662, 2007 | CHO CRE-bla reporter (cAMP response element driving beta-lactamase), forskolin EC10, beta-lactamase ratio | Potency, µM (series often up to 38.2 µM), hits mostly activators; active means well fitted activation curve with a large enough effect in the signal ratio, with a control signal flat, not every such curve was filed as active; inconclusive means small, poorly fitted or top-dose-only effect, or effect the other way, or a change in a side signal; the % refers to the signal ratio
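qHTS titration format; CRE-bla CHO reporter; stimulus EC10 NKH 477, a water-soluble forskolin. Read: CCF4 460/530 nm ratio. Potency expressed as AC50 for activators or inhibitors.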
Hsp90 Hop PPI: qHTS Assay for Disrupters of an Hsp90 Co-Chaperone Interaction; Potency, µM (series often up to 57 µM); 71,000 compounds, 0.44% hits; AlphaScreen TPR2A-His6 binding biotin-Hsp90 C-terminal peptide; active means well fitted curve in either direction with a large enough effect; inconclusive means small, poorly fitted or top-dose-only effect, or another doubt
Numbers stand for hits; 0 = inactive; ? = inconclusive; - = no result given; [ ] = remark or other dose.

SMILES	HEK293 cAMP cs	IkB sig inh	TSHR agonist	CRE Fsk mod	Hsp90 Hop PPI
COCCn1c(=O)c(CCc2ccccc2)nc2cnc(N3CCOCC3)nc21	0	0[11.4 µM]	0	13µM	0
Cn1cc(C2NC(=O)c3c(sc4c3CCCC4)N2)c2ccccc21 (stereo not drawn)	0	0	0	0	0
O=C(NCc1cccs1)O[C@H]1C[C@H]2CC[C@@H]1C2	0[11.4 µM]	0[11.4 µM]	0[11.4 µM]	0[7.6 µM]	0[11 µM]
c1ccc(-c2ccc(-c3nc(-c4ccccn4)no3)cc2)cc1	0	?	-	?	0
CCOC(=O)N/N=C1/C[C@@H](O)[C@@H](O)[C@@H]2[C@@H]3C(=O)N(Cc4ccc5c(c4)OCO5)C(=O)[C@H]3CC[C@@H]12	0[11.4 µM]	-	0[11.4 µM]	-	-
O=C(O)CSc1nnc(-c2ccccc2O)n1Cc1ccccc1	0	0	0	0	0
CCc1c(C)c2ccc(OCC(=O)N(C)C)c(C)c2oc1=O	0	0	0	6.31µM	0
CCCC(O)c1nc2ccccc2n1Cc1ccccc1OC (stereo not drawn)	-	0	-	-	-
COc1cc2c(cc1OC)C(COc1ccc3c(C)cc(=O)oc3c1)N(C(=O)c1ccccc1C)CC2 (stereo not drawn)	-	0	-	-	-
C=CC[C@@H]1C=C[C@@H](O/N=C2/C[C@@H](O)[C@@H](O)[C@@H]3[C@@H]4C(=O)N(CC)C(=O)[C@H]4CC[C@@H]23)[C@@H](CO)O1	0[11.4 µM]	-	0[11.4 µM]	-	-
CCN(CC)c1nc2ccccc2nc1C(C#N)C(=O)NCCCOC (stereo not drawn)	0	0	0	6.31µM	0
COc1ccccc1C(=O)N1CCN(C(=O)c2ccncc2)CC1	25.1µM	0	?	0	0
CN(C)c1ncc2nc(-c3ccc(F)cc3)c(=O)n(C[C@H]3CCCO3)c2n1	0	0[11.4 µM]	0	2.5µM	0
O=C(NC1CCCCC1)c1cnn2c(C(F)(F)F)cc(-c3ccco3)nc12	0	0	0	7.94µM	0
COc1ccc2c(C)nc(Nc3nc(C)cc(=O)[nH]3)nc2c1	0	?	0	5µM	0
CCC(=O)N1CCc2cc(S(=O)(=O)N(C)c3cccc(C)c3)ccc21	-	0	-	-	-
COCCn1c(C)cc(O)c(C(c2ccc(F)cc2)N2CCC(C)CC2)c1=O (stereo not drawn)	-	0	-	-	-
CC(=O)Nc1nn(C)c2nc3cc(C)ccc3cc12	0	0	0	?	0
COc1cccc([C@H]2Oc3ccc(OC)cc3/C(=N\O[C@@H](C)c3cn([C@H](CO)Cc4ccccc4)nn3)[C@@H]2O)c1	0[11.4 µM]	-	0[11.4 µM]	-	-
O=C(Nc1cc(C(F)(F)F)ccc1N1CCOCC1)C1Cc2ccccc2CN1C(=O)c1ccco1 (stereo not drawn)	1.3µM	?	?	?	0
CCCCC[C@H](O)/C=C/[C@H]1[C@H](O)CC(=O)[C@@H]1C/C=C\CCCC(=O)O	0.01µM	-	?	-	-
O=C(CSc1ncnc2c1oc1ccccc12)Nc1ccc2c(c1)OCCO2	?	0	?	?	0
CCn1c(=O)cc(SCC(=O)Nc2ccc3c(c2)OCCO3)c2ccccc21	0	?	0	?	0
CC1CCCCN1c1nc(-c2ccncc2)nc2ccccc12 (stereo not drawn)	25µM	?	?	7.9µM	0
Cn1c(C(=O)NCc2ccccn2)cc2c(=O)n(C)c3ccccc3c21	0[11.4 µM]	0	0	5µM	0[2.3 µM]
SMILES	HEK293 cAMP cs	IkB sig inh	TSHR agonist	CRE Fsk mod	Hsp90 Hop PPI
CCN(CC)S(=O)(=O)c1cccc(-c2nnc(SCC(=O)c3cc(C)n(C)c3C)o2)c1	16µM	0	?	0	0
COc1ccc(-n2nnnc2SCC(=O)N2C(C)CCCC2C)c(OC)c1 (stereo not drawn)	0	0	-	0	0
COc1cc2c(cc1OC)C(COc1ccc3c(C)cc(=O)oc3c1)N(C(=O)c1ccco1)CC2 (stereo not drawn)	0	0	-	1.58µM	0
COc1cccc2cc(-c3cn4cccc(C)c4n3)c(=O)oc12	0	0	0	0	0
Cn1nnnc1SCCCNCc1ccccc1OCc1ccccc1Cl	-	0	-	-	-
O=C(NCc1ccco1)c1cnn2c(C(F)(F)F)cc(-c3cccs3)nc12	0	0	0	10µM	0
O=C(OCc1nnc(-c2ccccc2)o1)C1=COCCO1	0	0	0	0	0
COc1ccc(-c2cc(C(F)(F)F)n3ncc(C(=O)NCC4CCCO4)c3n2)cc1 (stereo not drawn)	10µM	0	?	0	?
O=C(CCC1N=C2c3ccccc3N=C(SCc3ccc(F)cc3)N2C1=O)NCc1ccco1 (stereo not drawn)	?	0	?	0	0
CCOC(=O)C1CCCN(CC(=O)NC2=Nc3ccccc3N=C(C)C2c2ccccc2)C1 (stereo not drawn)	0	?	25.1µM	0	0
C1CCC(N=C(NC23CC4CC(CC(C4)C2)C3)N2CCOCC2)CC1	25µM	0	?	0	0
CCC(=O)N1CCc2cc(S(=O)(=O)N(CC)c3cccc(C)c3)ccc21	?	0	?	0	0
CCCn1nc(NC(=O)c2ccncc2)c2cc3ccccc3nc21	0	?	0	4µM	0
CCCC[C@@H]1C[C@H]1C(NC(=O)Cc1ccccc1)c1ccc(-c2ccccc2)cc1 (stereo partly drawn)	0	-	1µM	0	?
CCn1c(=O)cc(SCC(=O)NCc2ccc(OC)cc2OC)c2ccccc21	-	0	-	-	-
COCCn1c(=O)c(-c2cn(C)c3ccccc23)nc2cnc(Oc3cccc(Cl)c3)nc21	?	0[11.4 µM]	?	1.3µM	0
N#Cc1ccccc1NC(=O)c1ccc(-c2ccccc2Cl)o1	25.1µM	?	?	0	0
COc1cc(/C=C\C(=O)N2CCC=CC2=O)cc(OC)c1OC	0	?	0	?	0
CN1CCN(CN2C(=O)C3C4C=CC(C3C2=O)C2C3C(=O)N(CN5CCN(C)CC5)C(=O)C3C42)CC1 (stereo not drawn)	0[11.4 µM]	0[11.4 µM]	0[11.4 µM]	0[7.6 µM]	0[11 µM]
COc1ccc2nc(N3CCC(C)CC3)c(C#N)cc2c1	0	0	0	?	25.1µM
O=C(O)CSc1nnc(Cn2nnc3ccccc32)n1CCc1ccccc1	0	0	0[11.4 µM]	7.9µM	0
CC(C)(C)c1cc(/C=C(\C#N)C(N)=S)cc(C(C)(C)C)c1O	3.2µM	?	?	?	?
O=S(=O)(c1ccc2c(c1)OCCO2)N1CCN(c2cccc(Cl)c2)CC1	0	0	0	?	0
O=C(Nc1ccc(N2CCOCC2)cc1)NC1CCCCC1	0	-	0	-	-
Cc1cccc(-n2c(SCc3cc(=O)n4ccsc4n3)nc3ccccc32)c1	?	?	?	1.6µM	0
SMILES	HEK293 cAMP cs	IkB sig inh	TSHR agonist	CRE Fsk mod	Hsp90 Hop PPI
CCOc1ccccc1C(=O)Nc1cc(Cl)ccc1O	0	0	?	?	0
Cc1ccnc(NS(=O)(=O)c2ccc(N=[N+]=[N-])cc2)n1	0[11.4 µM]	0[11.4 µM]	0[11.4 µM]	0[7.6 µM]	0[11 µM]
CCSc1nc2cc(OC)c(OC)cc2c(=O)n1CC	0	0	0	10µM	0
CCc1ccccc1N1CC(C(=O)O)CC1=O (stereo not drawn)	0	0	0	2µM	0
Cc1ccc(-c2noc(CSc3nnnn3C3CCCCC3)n2)cc1	0	0	25µM	0	0
Cc1ccc(-c2nnc3c4ccccc4c(C)nn23)cc1S(=O)(=O)N1CCN(CCO)CC1	?	0	?	3.2µM	0
CN(CC(=O)O)Cc1c(O)c(Cl)cc(Cl)c1Cl	0[11.4 µM]	0[11.4 µM]	0[11.4 µM]	0[7.6 µM]	0[11 µM]
CCCC[C@@H]1C[C@H]1C(NC(=O)c1ccccc1)c1ccc(C(=O)OC)cc1 (stereo partly drawn)	16µM	-	?	?	0
Cc1noc(C)c1C(=O)N1CCC2(CC1)CN(c1ccccc1)C2	0	0[11.4 µM]	0	0	0

High-throughput results: PubChem BioAssay, National Center for Advancing Translational Sciences (NCATS)
